High-throughput results deposited in PubChem by several laboratories.
An excerpt weighted towards active compounds, which were near 2.8% of everything screened.
Shn3 inh set2 – Schnurri-3 reporter inhibition in Clone20 osteoblasts; inhibition, % at 12.5 µM; 0.52% of 360,000 active; Clone20 osteoblast Shn3 3'UTR firefly luciferase, 24 h;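 active means mean inhibition of at least 75% with every replicate also reaching 75%; inconclusive means mean inhibition at least 75% but some replicate below; inactive means mean inhibition below 75%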
KKLEB cytotox – reduces viability of KKLEB cystic fibrosis airway cells; KKLEB CF airway cells viability, ATPlite luminescence, overnight; stronger effect = lower value; cells stimulated with P. aeruginosa culture filtrate; activity change (cytotoxicity), % at 5 µM; 0.36% of 360,000 active;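 active means corrected activity change at or below -50% at 5 µM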
CF NFkB inh – blocks PAF-induced NF-kB reporter in cystic fibrosis cells | KKLEB NF-kB-GFP reporter, GFP fluorescence overnight | inhibition, % at 5 µM | 0.86% of 360,000 active;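 active means at least 50% inhibition at 5 µM, scaled per plate between neutral and stimulator controls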;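 further: PAF is a Pseudomonas aeruginosa culture filtrate used as stimulus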
MITF TRPM1 inh – reduces MITF-dependent TRPM1 promoter luciferase signal | inhibition, % at 12.5 µM | SK-MEL-5 TRPM1 promoter luciferase, 24 h | 0.83% of 330,000 active;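 active means mean inhibition across replicates of 60% or more, whatever share of single replicates reaches that level; inconclusive means some that reach 60%, reason not given; inactive means mean inhibition across replicates below 60%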
HIF-2a inh – blocks HIF-2a reporter activity. 786-0 RCC cells HIF-2a reporter, luciferase luminescence, overnight. inhibition, % at 18.8 µM. 0.72% of 360,000 active;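 active means inhibition of the luminescence signal of 40% or more relative to plate controls, in a single-dose primary screen at 18.75 µM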
Peg3 promoter – Peg3 promoter activity inhibition; HeLa PEG-Prom luciferase reporter, luminescence, overnight; inhibition, % at 20 µM; 1.7% of 360,000 active; AID 588405;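 active means inhibition of at least 50% at 20 µM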
A number is an active result; n = inactive; u = inconclusive; x = not tested or not shown.

SMILES	Shn3 inh set2	KKLEB cytotox	CF NFkB inh	MITF TRPM1 inh	HIF-2a inh	Peg3 promoter
COCCCN1CCN(C2Cc3ccccc3Sc3ccc(Cl)cc32)CC1 (stereo not drawn)	n	n	n	n	n	n
Clc1ccc(OCCCNCc2ccccc2)c2ccccc12	n	-53	n	n	n	93
CCN(CC(=O)Nc1ccc(OC)c(Cl)c1)CC(=O)NC(C)C	n	n	n	n	n	n
COc1ccc(N(C(=O)Cn2nnc(-c3ccc(F)cc3)n2)C(C)C(=O)NC2CCCC2)cc1 (stereo not drawn)	n	n	n	n	n	n
Cc1cccc(NC(=O)COc2ccc3c(c2)CCC3)n1	n	n	n	n	n	n
COc1ccc(NC(=O)C2C3C=CC4(O3)C2C(=O)N(CCN2CCCCC2C)C4C(=O)NC2CCCCC2)cc1 (stereo not drawn)	n	n	n	n	n	n
Oc1c(CN2CCCCC2)ccc2cccnc12	n	n	n	77.2	n	n
CCOC(=O)C1=C(C)N=c2s/c(=C\c3ccc(O)c([N+](=O)[O-])c3)c(=O)n2C1c1ccccc1OC (stereo not drawn)	n	n	n	n	n	53.3
COc1ccc2c(CC(=O)Nc3ncc(C)s3)coc2c1	n	n	n	n	n	65
CC(C)C[C@H](CO)N(Cc1ccccc1)S(=O)(=O)N(Cc1ccccc1)[C@@H](CO)CC(C)C	n	n	n	n	n	53
CN(Cc1ccco1)Cc1ccc(O)c2ncccc12	n	n	n	n	n	n
CC(C)N1CCc2c(sc(NC(=O)c3ccc(C(=O)c4ccccc4)cc3)c2C(N)=O)C1	n	n	n	n	n	58.9
CC(=O)c1c(C)[nH]c(C(=O)Nc2nc(-c3ccc(-c4ccccc4)cc3)cs2)c1C	n	n	77.5	n	n	103.2
Cc1cc2nc(-c3ccc(SCC(=O)N4CCc5ccccc54)nc3)[nH]c2cc1C	n	-52	n	n	n	114
COc1ccc(CCNC(=O)c2nnn(-c3ccccc3OC)c2N)cc1OC	n	n	n	n	n	n
CCn1c(SCC(=O)Nc2ccccc2OC)nc(O)cc1=O	n	n	n	n	n	n
C#CCOCCOCCOCCNc1nc(N2CCN(C(=O)CCCCCCCCCCNC(=O)Cn3cc(C[C@@H](C)O)nn3)CC2)nc(N2CCN(C(=O)CCCCCCCCCCNC(=O)[C@H](CCCCN)n3cc(C[C@@H](C)CC)nn3)CC2)n1	n	n	n	82.7	n	99.2
COc1ccccc1-c1cc(C(F)(F)F)nc(S(=O)(=O)CCCC(=O)Nc2cccnc2Cl)n1	90.7	-54.8	72.5	77.2	n	110.6
Cc1cccc(OC(C)C(=O)N2CCN(Cc3ccc4c(c3)OCO4)CC2)c1 (stereo not drawn)	n	n	n	n	n	n
CO/N=C(\Cn1ncc(NC2CCCCC2)c(Br)c1=O)c1ccc(Cl)cc1	88	n	n	n	n	n
CCCCC(=O)NC(c1ccc(N(C)C)cc1)c1ccc2cccnc2c1O (stereo not drawn)	93	n	n	61	n	n
Cc1ccc2c(c1)[nH]c1c(N3CCN(Cc4ccccc4)CC3)ncnc12	n	n	n	n	n	n
O=C(c1cnn(-c2ccccc2)c1-n1cccc1)N1CCN(C2CCCCC2)CC1	n	n	n	x	n	n
COc1ccc(-c2cc(C(F)(F)F)nc(S(=O)(=O)CCCC(=O)Nc3cc(C)on3)n2)cc1OC	n	-74.8	102.3	n	n	110.9
CCN(CC(=O)NCc1cccs1)C(=O)c1cccc(S(=O)(=O)N2CC(C)OC(C)C2)c1 (stereo not drawn)	n	n	n	n	n	n
SMILES	Shn3 inh set2	KKLEB cytotox	CF NFkB inh	MITF TRPM1 inh	HIF-2a inh	Peg3 promoter
Oc1ccc(N=Nc2cccc(C(F)(F)F)c2)cc1C=Nc1ccc(N2CCOCC2)cc1	n	n	78.5	n	n	n
O=C(N/N=C/c1ccc([N+](=O)[O-])s1)C(O)c1ccccc1 (stereo not drawn)	n	n	n	69	n	n
CN(C)CCNC(=O)c1cccc(-c2cnc3c(NC=O)cc(/C=C/c4ccccc4)cn23)c1	n	n	n	x	n	97.5
CC1(C)C2C/C(=N\O)C(C)(/[N+]([O-])=C/c3cccc([N+](=O)[O-])c3)CC21 (stereo not drawn)	n	n	n	n	n	n
COc1ccc(Cc2ccccc2C(=O)O)cc1	n	n	n	n	n	n
O=C(O)c1cccc2c1C(=O)c1ccccc1C2=O	n	n	n	n	n	n
CC12CCC(=O)C=C1CCC1C3CC(O)C(O)(C(=O)CO)C3(C)CC(O)C12F (stereo not drawn)	n	n	78	n	n	n
CC1=NN(c2ccc(C)cc2)C(=O)/C1=C/c1ccc(-c2cc([N+](=O)[O-])ccc2O)o1	n	n	54.1	n	n	n
CC1(c2ccc3ccccc3c2)NC(=O)N(CC(=O)N2CCN(Cc3ccc(C#N)cc3)CC2)C1=O (stereo not drawn)	87.6	n	n	n	n	n
O=C(CCN1C(=O)/C(=C/c2ccccc2Cl)SC1=S)Nc1ccccn1	n	n	n	n	n	n
Cc1ccc2[nH]c3c(N4CCN(Cc5ccccc5)CC4)ncnc3c2c1	90.2	n	n	n	n	n
COc1cc(OC)c(OC)cc1CNc1cc(C)ccc1OC	89	n	n	n	n	n
Cc1ccccc1C(=O)NNC(=O)C1CC(=O)N(c2ccc3c(c2)OCCO3)C1 (stereo not drawn)	n	n	n	n	n	n
COCCNC(=O)CSc1nnc(NC(=O)C2CC(=O)N(c3ccccc3OC)C2)s1 (stereo not drawn)	n	n	n	n	n	n
CCC(C)(c1nnnn1-c1c(C)cccc1C)N(N=O)c1ccccc1Cl (stereo not drawn)	n	n	n	n	n	n
CC(C)(C)OC(=O)[C@H](Cc1ccccc1)NC(=O)c1nc[nH]c1C(=O)NCCCCCN	n	n	n	n	n	n
c1ccc(CN2CCC3CC2c2cc(N4CCCCC4)ccc23)cc1 (stereo not drawn)	n	n	n	x	n	n
Cc1cc(C)n(C(C[N+](=O)[O-])c2ccc(Cl)cc2)n1 (stereo not drawn)	n	n	n	n	n	99
CN(C)c1nc(N/N=C\c2ccc(Cl)c([N+](=O)[O-])c2)nc(Nc2ccc(F)cc2)n1	n	n	n	n	n	64.7
CC(=NNC(=S)N(Cc1ccccn1)Cc1ccccn1)c1cnccn1	95	n	n	80	n	54
Cc1ccc(C(=O)c2sc(Nc3ccccc3)c(C#N)c2N)cc1	n	n	n	n	n	n
CCCNC(=O)C1(C)CCN(C(=O)c2ccc3snnc3c2)C1 (stereo not drawn)	n	n	n	x	n	n
FC(F)(F)C(F)(F)C(F)(F)c1nnc2ccc(N3CCOCC3)nn12	n	n	n	n	n	n
CN(C)c1ccc(C(CNC(=O)c2ccco2)N2CCCC2)cc1 (stereo not drawn)	n	n	n	n	n	n
CCC(=O)Nc1cc2nn(-c3ccc(OC)cc3)nc2cc1C	n	n	n	n	n	n
O=C(CSc1ccccc1F)NC(=O)NC1CCCC1	n	n	n	x	n	n
